The values that follow come from PubChem BioAssay (NCI).

About 83,000 compounds went through this panel and 20% of them were active in at least one assay; those are over-represented in the sample as a whole.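 For each line, cells grew in 96-well plates with the test compound present at a single concentration for 48 hours.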 A number with no mark means an inactive call. The source made the active and inactive calls. The calls were made as follows: active = growth percent below 10; inactive = the rest.

Some test systems named below: RPMI-8226 leukemia; OVCAR-8 ovarian; OVCAR-4 ovarian; SK-OV-3 ovarian; IGROV1 ovarian; OVCAR-3 ovarian; HS 578T breast; NCI/ADR-RES ovarian; T-47D breast; BT-549 breast; MDA-MB-435 melanoma; SW-620 colon; MCF7 breast; HCT-116 colon; HCC-2998 colon; KM12 colon; MDA-MB-468 breast; OVCAR-5 ovarian.
Holding throughout (assay): NCI-60 one-dose screen, 48 h (100 = growth as untreated, 0 = no growth, -100 = all killed)
Details in all cases: 10 µM

Turning to `COc1ccc(C(=O)Nc2ccc(-c3ccc4c(c3)NC(=O)/C4=C\c3ccc[nH]3)cc2)cc1`, the growth is 65.5% in the test on RPMI-8226 leukemia; -22.3% (active) in the test with OVCAR-8 ovarian; -36.8% (active) in the test on OVCAR-4 ovarian; 79.2% in the test on SK-OV-3 ovarian; 65.9% in the test on IGROV1 ovarian; 9.86% (active) in the test with OVCAR-3 ovarian. Besides, the growth was -0.0796% (active) in the test on HS 578T breast; -42.8% (active) with NCI/ADR-RES ovarian; 14.5% with T-47D breast; 88.5% with BT-549 breast; 30.4% in the test with MDA-MB-435 melanoma; -14.7% (active) with SW-620 colon. Further, the growth in the test with MCF7 breast was -31.9% (active); in the test with HCT-116 colon it was 36.4%; with HCC-2998 colon it was 31.3%; in the test on KM12 colon it was 1.95% (active); in the test on MDA-MB-468 breast, -70% (active).

As to `O=C(Nc1cccc(-c2cn(-c3ccc4oc(=O)ccc4c3)nn2)c1)Nc1cc(C(F)(F)F)cc(C(F)(F)F)c1`, the growth with RPMI-8226 leukemia was 6.66% (active); in the test on OVCAR-8 ovarian it was 34.6%; with OVCAR-4 ovarian, 7.53% (active); in the test with SK-OV-3 ovarian, 36.5%; with IGROV1 ovarian it was 29.9%; in the test on OVCAR-3 ovarian it was 16.2%. Also, the growth in the test on HS 578T breast was 27.7%; in the test with NCI/ADR-RES ovarian, 50.4%; in the test on T-47D breast, -0.405% (active); with MDA-MB-435 melanoma it was 49%; in the test on SW-620 colon, 56.6%; in the test on MCF7 breast, 17%. Besides, the figures for the growth in the test on HCT-116 colon, with HCC-2998 colon and in the test with KM12 colon were 29.1%, 33.1% and 33.2%, respectively.

For the compound `O=C(c1ccc(Cl)cc1)C1[C@H](c2ccccc2Br)[C@@H](c2ccccc2)NC12C(=O)Nc1ccccc12` (stereo partly drawn), the growth in the test on RPMI-8226 leukemia was 12.3%; in the test on OVCAR-8 ovarian, 27.4%; in the test with OVCAR-4 ovarian it was 25.9%; with SK-OV-3 ovarian it was 35.9%; with IGROV1 ovarian it was 31.3%; with OVCAR-3 ovarian, 10.5%. The growth in the test on HS 578T breast is 18%; in the test with NCI/ADR-RES ovarian, -70% (active); with T-47D breast it was 48.6%; with BT-549 breast, 48%; in the test on MDA-MB-435 melanoma, -47.3% (active); in the test on SW-620 colon, 5.99% (active). For the same compound, the growth in the test on MCF7 breast was -4.27% (active); in the test with HCT-116 colon, 16.3%; in the test on HCC-2998 colon, 7.29% (active); with KM12 colon it was 15.2%; with MDA-MB-468 breast, -45.9% (active).

Take `CCCCCc1ccc(S(=O)(=O)N(C(C)=O)c2cc(-c3csc(N(C)C(C)=O)n3)ccc2N2CCN(C)CC2)cc1`: the growth is -24.8% (active) with RPMI-8226 leukemia; 41.2% in the test with OVCAR-8 ovarian; 62% in the test with OVCAR-4 ovarian; 96% in the test with SK-OV-3 ovarian; 44.7% with OVCAR-3 ovarian; 35.7% in the test with HS 578T breast. Moreover, the growth is 47.9% in the test on NCI/ADR-RES ovarian; 30.4% in the test with T-47D breast; 73.9% in the test on BT-549 breast; -97.4% (active) with MDA-MB-435 melanoma; -77.9% (active) in the test on SW-620 colon; -73.1% (active) in the test on MCF7 breast. For the same compound, the growth with HCT-116 colon is -87.8% (active); with HCC-2998 colon, -67.8% (active); in the test on KM12 colon, 15.7%; with MDA-MB-468 breast it was 20.9%.

For the compound `O=C(c1ccc(O)cc1)C1[C@H](c2ccccc2Br)[C@@H](c2ccccc2)NC12C(=O)Nc1ccc(Br)cc12` (stereo partly drawn), the growth was 24.6% with RPMI-8226 leukemia; 48.6% in the test on OVCAR-8 ovarian; 64.1% in the test with OVCAR-5 ovarian; 51.4% in the test on OVCAR-4 ovarian; 65.2% in the test on SK-OV-3 ovarian; 7.23% (active) with OVCAR-3 ovarian. Further, the growth was 58.5% with HS 578T breast; 64.9% in the test on NCI/ADR-RES ovarian; 61.7% with T-47D breast; 55.6% with BT-549 breast; 33.8% with MDA-MB-435 melanoma; 50.9% in the test on SW-620 colon. The growth with MCF7 breast was 7.04% (active); in the test on HCT-116 colon, 61.6%; with HCC-2998 colon, -13.8% (active); with KM12 colon it was 18.4%; with MDA-MB-468 breast, -25.6% (active).

In the case of `CCCCCCCCCCCCCCCCCCCC(=O)NCCc1c[nH]c2ccc(OC(=O)CCCC(=O)OCCOOCCOOCCOOCCOOCCOOCCOOCCOOCCOOCCOOCCOOCCOOCCOC)cc12`, the growth is 22.4% in the test on T-47D breast; 82.7% in the test on MDA-MB-435 melanoma; 83% in the test with SW-620 colon; 24.3% with MCF7 breast; 32.7% in the test with HCT-116 colon; 87.8% with HCC-2998 colon. Moreover, the growth is 35.7% in the test with KM12 colon and 85.6% with MDA-MB-468 breast.

Take `CCN1CCN(c2ccc(NC(=O)Nc3ccc(-c4cc(C(=O)NC(C)C)c5ncccc5n4)cc3)cc2C(F)(F)F)CC1`: the growth is -43.3% (active) with RPMI-8226 leukemia; -83.3% (active) in the test with OVCAR-8 ovarian; -83.2% (active) with OVCAR-4 ovarian; -91% (active) in the test on SK-OV-3 ovarian; -86% (active) in the test with IGROV1 ovarian; -60.1% (active) in the test on OVCAR-3 ovarian. For the same compound, the growth was -37.7% (active) in the test on HS 578T breast; -66.9% (active) in the test on NCI/ADR-RES ovarian; -66.5% (active) in the test on T-47D breast; -82.1% (active) with BT-549 breast; -92.9% (active) in the test on MDA-MB-435 melanoma; -69.8% (active) in the test on SW-620 colon. Further, the growth with MCF7 breast is -89.9% (active); in the test on HCT-116 colon, -94% (active); in the test with HCC-2998 colon, -98.2% (active); in the test with KM12 colon, -83.7% (active); with MDA-MB-468 breast it was -91.1% (active).

Take `S=c1nc(-c2ccccc2)cc(-c2cc3ccccc3nc2Cl)[nH]1`: the growth in the test with RPMI-8226 leukemia was 76.3%; with OVCAR-8 ovarian it was 76.1%; in the test with OVCAR-5 ovarian, 110%; in the test on OVCAR-4 ovarian it was 91.7%; in the test with SK-OV-3 ovarian, 75%; in the test on IGROV1 ovarian it was 82.8%. Also, the growth in the test on HS 578T breast is 57.6%; with NCI/ADR-RES ovarian it was 49.1%; in the test with T-47D breast, 78.1%; with BT-549 breast, 51.9%; with MDA-MB-435 melanoma, -10.8% (active); in the test with SW-620 colon it was 48.3%. Also, the growth was 45.1% in the test with MCF7 breast, 31.5% with HCT-116 colon, 64.2% in the test with KM12 colon and 66.8% with MDA-MB-468 breast.

Take `Cc1nn(-c2ccccc2)c2ncn(CC(=O)N/N=C/c3c[nH]c4ccccc34)c(=O)c12`: the growth with RPMI-8226 leukemia is 73.2%; in the test on OVCAR-8 ovarian it was 89.1%; in the test with OVCAR-4 ovarian, 83.2%; in the test on SK-OV-3 ovarian, 106%; with IGROV1 ovarian, 106%; in the test with OVCAR-3 ovarian, 84.3%. For the same compound, the growth in the test on HS 578T breast was 72.7%; in the test with NCI/ADR-RES ovarian, 101%; in the test on T-47D breast it was 83.2%; in the test with MDA-MB-435 melanoma, 94.9%; in the test on SW-620 colon, 95.4%; in the test on MCF7 breast, 68.7%. Also, the results for the growth with HCT-116 colon, in the test with HCC-2998 colon and in the test with MDA-MB-468 breast were 82.5%, 114% and 102%, respectively.
